The test concerns Scedosporium aurantiacum CBS 136046. In words: growth inhibition relative to DMSO control (OD600); higher = more antifungal activity, active = 80 or more; extreme values may be limits of the assay. To be noted: 5 µM; 72 h; 37 °C.
With `C[C@@H](O)[C@H](N)C(=O)NS(=O)(=O)c1cccc(-c2ccc3[nH]ncc3c2)c1`, the growth inhibition is 21% (inactive).
The same measure for `CC(C)=CCC/C(C)=C/CNCCNC1C2CC3CC(C2)CC1C3` (stereo not given): 61.4% (inactive).
In the case of `O=C(O)CCNC(=O)c1ccccc1` it was 36.7% (inactive); in that of `CCCC1(C2CC2)c2cc(Cl)ccc2NC(=O)N1C` (stereo not given), 18.8% (inactive).
The same measure for `CN(C/C=C/C#CC(C)(C)C)Cc1cccc2ccccc12`: 23.6% (inactive).
In the case of `Fc1ccc(-n2cc(Cn3c(-c4cccc(F)c4)nc4ccccc43)nn2)cc1`, the growth inhibition was 17.9% (inactive).
The same measure for `Cc1cc(C2CCCCC2)n(O)c(=O)c1`: 18.5% (inactive).
The same measure for `Nc1ccc2oc(=O)ccc2c1I`: 8.52% (inactive); for `CC(C)c1ccc(COc2cccc(-c3cc([S+](C)[O-])c(C#N)c(=O)[nH]3)c2)cc1` (stereo not given): 0% (inactive); for `O=C(NCc1ccc2c3c(cccc13)C(=O)N2)c1cccs1`: 17% (inactive).
The same measure for `O=C(NCc1cccc2ccccc12)c1cccs1`: 0% (inactive); for `CCCNc1ccc(S(=O)(=O)Nc2cc(C)on2)cc1`: 0.262% (inactive); for `Cc1ccc(C)c(OCCCCCCN2C[C@H](O)[C@@H](O)[C@H](O)[C@H]2CO)c1`: 15.9% (inactive).
On to `CN(C)c1[nH]c(=O)ncc1F`, for which the growth inhibition was 24.8% (inactive).
Turning to `CONC(=N)c1ccc(-c2ccc(-c3ccc(C(=N)NOC)cc3)o2)cc1`, the growth inhibition is 29.9% (inactive).
In the case of `O=C1C=C(c2ccccc2)S(=O)(=O)c2ccccc21` it was 12.3% (inactive).
In the case of `CC(C)CCN1C(=O)C(C2=NS(=O)(=O)c3cc(NS(C)(=O)=O)ccc3N2)=C(O)[C@@H]2[C@H]3CC[C@H](C3)[C@@H]21` it was 28.5% (inactive).
The same measure for `CCOC(=O)N1CCN(c2ccc(Cl)cc2)CC1`: 10.6% (inactive); for `Cc1nc2ccc(Oc3ccccc3)cc2c2c1CCN2CCc1ccccc1`: 54.5% (inactive); for `NC(=O)c1[nH]c2ccc(S(N)(=O)=O)cc2c1-c1ccccc1`: 34.5% (inactive).
Consider `O=S(=O)(Nc1cccc2cccnc12)c1ccccc1`, for which the growth inhibition is 13.6% (inactive).
The same measure for `Oc1ccc2[nH]c(-c3ccccc3)nc2c1`: 26.7% (inactive); for `CNC(=O)C1O[C@@H](n2cnc3c(NCc4cccc(I)c4)nc(Cl)nc32)[C@H](O)[C@@H]1O` (stereo not given in full): 3.52% (inactive); for `COc1ccc2c(c1)cc(CNC(=O)c1cc3ccccc3o1)n2CC(=O)O`: 17.7% (inactive).
The same measure for `O=C(NO)C1(CS(=O)(=O)c2ccc(Oc3ccc(Cl)cc3)cc2)CCOCC1`: 7.63% (inactive).

The record behind these values is the supplement of paper PMC9897528.
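Further: conidia screened in RPMI 1640 medium under 5% CO2, growth read by spectrophotometer, medium with 0.5% DMSO serving as the untreated reference.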
